Assay outcomes as filed in PubChem BioAssay.
KB-3-1 cytotox = KB-3-1 parental cell cytotoxicity; Potency, µM (top dose mostly 46.1 µM), most hits filed as cytotoxic; 400,000 tested, 1.4% active; KB-3-1 viability, CellTiter-Glo ATP luminescence, 72 h; AID 1347075; note: nearly all actives have a fitted effect of over 60% in size
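Cells are dispensed, compounds pinned in, plates held at 37 °C for 72 h, then CellTiter-Glo is added and luminescence read after 10 minutes. Cell line: parental KB-3-1 in phenol-red-free DMEM, 10% FBS.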
HT1080NT lethal = kills 2HG-producing HT-1080-NT fibrosarcoma cells. Potency, µM (series often up to 46.1 µM), without a hit: at the highest dose activity, negative = less viability, hits mostly cytotoxic. 360,000 tested, 1.6% active. AID 686970. HT-1080-NT fibrosarcoma viability, CellTiter-Glo ATP luminescence, 48 h;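 note: NT is the 2HG producing partner of a matched IDH1 knockdown line; 0% = DMSO-treated cells and -100% = media-only wells without cells; nearly all actives have a fitted effect of over 55% in size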
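HT-1080-NT; 750 cells/well; 5% FBS RPMI; 48 h compound, 37 degrees C; CellTiter-Glo luminescence; curve fitting and curve-class assignment.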
KB-V1 cytotox = KB-V1 MDR subline cytotoxicity | KB-V1 MDR cells viability, CellTiter-Glo, 72 h | Potency, µM (series often up to 46.1 µM), usual class: cytotoxic | 400,000 tested, 3.4% active | AID 1347076; note: nearly all actives have a fitted effect of over 60% in size
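qHTS viability screen in drug-selected KB-V1 MDR cells: 72 h compound treatment at 37 degrees C, ATP luminescence end point.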
HT1080 IDH1KD tx = kills HT-1080 cells with IDH1 knockdown; 360,000 tested, 2% active; Potency, µM (titrated, usually from 46.1 µM), inactives show at the highest dose activity, negative = toxicity, actives largely listed as cytotoxic; HT-1080 IDH1 knockdown viability, ATP luminescence, 48 h;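 note: 0% = DMSO wells and -100% = cell-free medium wells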
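CellTiter-Glo luminescence after 48 h compound exposure at 37 degrees C of IDH1-knockdown HT-1080 cells in 5% FBS RPMI. %Activity scaled between DMSO wells and cell-free media wells, with curves fitted and assigned curve classes.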
Active calls of the source: *; i = inactive; u = inconclusive; x = no result shown; ! = not active in a repeat; [ ] = dose if it differs, or a comment. Compounds with a hit are over-represented: about 5.7% of the library has one in this group of screens. Calls come from the whole dose curve; as a rule, active = well fitted curve in the direction sought with a large enough effect; inconclusive = small, poorly fitted or top-dose-only effect, or another doubt; inactive = no such curve, though single readings can be large; an effect the other way counts as inactive or inconclusive. Unless noted, % is set by controls: 0 for no effect and ±100 for the full control effect; potency is the fitted concentration of half-maximal effect.

SMILES	KB-3-1 cytotox	HT1080NT lethal	KB-V1 cytotox	HT1080 IDH1KD tx
CCOC(=O)C1CCN(C(=O)c2ccc3c(c2)OCCO3)CC1	i	-2%	i	3%
CCOc1cc(C2C(C#N)=C(N)OC(C)=C2C(C)=O)cc(Br)c1O (configuration not stated)	i	10%	i	12%
CC(=O)c1ccc(Nc2nc3c(S(=O)(=O)c4ccccc4)nnn3c3ccc(Cl)cc23)cc1	i	x	i	x
CN(Cc1nc2ccccc2c(=O)[nH]1)C(=O)c1ccccc1OCc1ccc(Cl)cc1	i	-21%	i	-16%
C1=Cc2ccccc2/C1=C\c1cc[cH-]c1.[Fe+2].c1cc[cH-]c1	i	x	u	x
COc1cc(OC)c(NC(=O)CN2CCCN(Cc3ccccc3C)S2(=O)=O)cc1Cl	i	x	i	x
COc1ccccc1-c1cc(C(F)(F)F)nc(S(=O)(=O)CCCC(=O)N2CCOCC2)n1	16µM*	16µM*	u	16µM*
CSc1nc2cc(Oc3cccc(Cl)c3Cl)c(Cl)cc2[nH]1	i	9.2µM*	i	u
CCOc1ccc(C2C=C(c3ccc(C)cc3)Nc3nnnn32)cc1 (configuration not stated)	u	u	u	13µM*
CCc1ccccc1NC(=O)CNC(=O)c1cccc(S(=O)(=O)N2CCN(Cc3ccccc3)CC2)c1	u	-2%	16µM*	0%
COc1cc(C)ccc1OCCSc1nc2ccc(NC(=O)c3ccccc3F)cc2s1	i	x	i	x
O=C1C(C=NCc2ccncc2)=C(O)c2ccccc21	i	-2%	i	-9%
COc1ccc(OC)c(-c2nc3c(C)n[nH]c(=O)c3[nH]2)c1	i	u	18µM*	u
O=C(CSc1nnc(SCc2ccc(Cl)cc2)s1)N/N=C/c1c[nH]c2ccccc12	u	u	u	18µM*
O=C(Nc1c(Cl)cc([N+](=O)[O-])cc1Cl)c1cc(Cl)ccc1O	0.73µM*	x	u	x
O=C(NCC1CCCO1)C1c2ccccc2C(=O)N1C1CCCCCCC1 (configuration not stated)	i	4%	7.3µM*	11%
O=C(c1cc2ccccc2oc1=O)N(Cc1ccccc1)CC1CCCO1 (configuration not stated)	i	0%	i	-7%
CC(Sc1nc2ccccc2s1)C(=O)Nc1nnc(C(C)C)s1 (configuration not stated)	i	-5%	i	8%
COc1ccc(C2c3ccc(O)cc3Oc3ncn4nc(-c5ccco5)nc4c32)cc1OC (configuration not stated)	i	u	i	18µM*
CCOC(=O)c1c(CSc2ccc(CC)cc2)oc2ccc(O)c(CN(C)C)c12	u	u	u	21µM*
N#Cc1ccc(-c2csc(NC(=O)/C=C/c3cccs3)n2)cc1	i	-18%	i	-17%
CC(=O)C1=C(C)N(Cc2ccco2)C(=O)C1(NC(=O)C1CCCCC1)C(F)(F)F (configuration not stated)	i	-1%	18µM*	8%
Cc1ccc(C)c(S(=O)(=O)Nc2ccc3scnc3c2)c1	i	u	i	12µM*
CC(C)(C)OC(=O)N1CCC(c2c(C(=O)N3CCC(c4ccccc4)C3)cnn2-c2cccc(Cl)c2)CC1 (configuration not stated)	u	x	i	x
O=[N+]([O-])c1cc(-n2cnnn2)ccc1N1CCC(Cc2ccccc2)CC1	i	-3%	23µM*	-14%
SMILES	KB-3-1 cytotox	HT1080NT lethal	KB-V1 cytotox	HT1080 IDH1KD tx
CC(C)(C)C1CCc2c(sc(NC(=O)c3ccc(Cl)cc3)c2C(=O)NCc2ccco2)C1 (configuration not stated)	i	x	i	x
Cc1ccccc1N(CC(=O)N/N=C/c1ccc(Cl)cc1)C(=O)c1ccccc1	u	-7%	21µM*	-22%
CCc1ccc2occ(CC(=O)Nc3sc4c(c3C(=O)OC)CCC4)c2c1	u	x	i	x
NC(c1csc(NC(=O)Nc2ccccc2Cl)n1)C1CCCCC1 (configuration not stated)	i	u	i	u
C=C(CC)C(=O)c1ccc(OCC(=O)O)c(Cl)c1Cl	i	18µM*	i	23µM*
CC(C)c1ccc(OCC(O)CN2CCN(c3ccccc3)CC2)cc1 (configuration not stated)	i	u	u	16µM*
COc1ccc(/C=C2\Oc3ccccc3C2=O)cc1	u	10%	u	-2%
O=C(COc1cccc(NC(=O)c2ccccc2)c1)c1ccccc1	i	-2%	i	-16%
CN(Cc1nc2ccccc2c(=O)[nH]1)C(=O)c1cccc(S(=O)(=O)N2CCCCCC2)c1	i	2%[9.24 µM]	i	-2%
COc1ccccc1CC(=O)N1CCN(c2cccc(C(F)(F)F)c2)CC1	i	u	12µM*	-16%
Cc1ccc(S(=O)(=O)c2cn(CC(=O)Nc3cccc(C)c3)c3cc4c(cc3c2=O)OCO4)cc1	i	x	i	x
O=C(Cc1ccccc1F)Nc1ccc(SC(F)F)cc1	i	-3%	i	-5%
CCOC(=O)/C(=N\O)C1=NC(C)(C)Cc2ccccc21	i	1%	i	-1%
CCc1ccc(NCc2cc3ccc(OC)cc3n(CC(=O)Nc3cccc(Cl)c3C)c2=O)cc1	u	x	i	x
O=C(NC(c1ccc(-c2ccccc2)cc1)c1cnccn1)C1CCN(Cc2ccc(Oc3ccccc3)cc2)CC1 (configuration not stated)	u	13µM*	i	u
CC1CC(=O)N(CC(=O)Nc2ccc(F)cc2F)c2ccccc2S1 (configuration not stated)	i	x	u	x
CCCN1C/C(=C/c2cccc([N+](=O)[O-])c2)C(=O)/C(=C/c2cccc([N+](=O)[O-])c2)C1	u	-5%	u	23µM*
CCN(CC)C(=O)c1sc(NC(=O)c2nc3ncccn3n2)c(C(=O)OC)c1C	i	x	i	x
CC(C)=C1C2CCC1C(C(=O)Nc1sc(C)c(-c3ccc(C(C)C)cc3)c1C(N)=O)C2C(=O)O (configuration not stated)	u	u	2.1µM*	16µM*
O=C(c1cccc(S(=O)(=O)Nc2ccccc2Cl)c1)N1CCC1	i	1%	i	0%
Cc1cccc(C(=O)NC(=S)Nc2ccc(N3CCOCC3)cc2)c1	i	3%	18µM*	11%
COc1ccc(NC(=O)C2Cc3c(-c4cccc(C(C)=O)c4)ccnc3O2)cc1 (configuration not stated)	4.1µM*	u	u	1.8µM*
CC(C)C(=O)Nc1cccc(C(=O)OCC(=O)c2ccc(Cl)cc2Cl)c1	i	0%	15µM*	0%
COc1cccc(C2NC(=S)NC(C)=C2C(=O)c2ccccc2)c1OC (configuration not stated)	1.8µM*	2.3µM*	u	1.5µM*
COc1cc(-c2noc(C)c2C(=O)NCCc2c[nH]c3ccccc23)cc(OC)c1OC	i	-1%	u	-13%
O=C(CN(Cc1ccccc1)C(=O)c1cc2c(s1)CCC2)NCc1cccs1	u	-1%	2.9µM*	-7%
COc1cccc(N2CCN(C(=O)c3cc(C)oc3C)CC2)c1	23µM*	u	15µM*	u
